Sampled rows, rich in hits. Any-hit rate of the full collection: about 3%.
KKLEB cytotox: cytotoxicity in KKLEB CF airway cells, primary screen, cytotoxicity control for CF NF-kB inhibitor project, cell-based, uHTS, fluorescence assay plates. 360,000 compounds, 0.36% hits. KKLEB CF airway cells viability, ATPlite luminescence, overnight; hits give low values; cells stimulated with P. aeruginosa culture filtrate. AID 602141, 2011. activity change (cytotoxicity), % at 5 µM;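 active = corrected activity change at or below -50% at 5 µM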
HIF-2a block: HIF-2a reporter inhibitors, primary screen, luminescence, 786-0 RCC cells. 786-0 RCC cells HIF-2a reporter, luciferase luminescence, overnight. inhibition, % at 18.8 µM. 360,000 compounds, 0.72% hits. AID 624352, 2012;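 active = inhibition of the luminescence signal of 40% or more relative to plate controls, in a single-dose primary screen at 18.75 µM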
Peg3 prom inh: Peg3 promoter-driven luciferase inhibitors, primary screen, cell-based, HeLa, luciferase luminescence; HeLa PEG-Prom luciferase reporter, overnight; inhibition, % at 20 µM; 360,000 compounds, 1.7% hits; AID 588405, 2011;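 active = inhibition of at least 50% at 20 µM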
TRPM1 prom inh: inhibitors of MITF-dependent TRPM1 promoter reporter, primary screen, cell-based, SK-MEL-5, single point, luciferase; SK-MEL-5 TRPM1 promoter luciferase, 24 h; inhibition, % at 12.5 µM; 330,000 compounds, 0.83% hits;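 active = mean inhibition across replicates of 60% or more, whatever share of single replicates reaches that level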
CF NFkB block: inhibitors of PAF-induced NF-kB signaling, primary screen, cell-based, GFP fluorescence, uHTS | KKLEB NF-kB-GFP reporter, GFP fluorescence overnight | inhibition, % at 5 µM | 360,000 compounds, 0.86% hits | AID 588850, 2011;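 active = at least 50% inhibition at 5 µM, scaled per plate between neutral and stimulator controls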;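 note: PAF is a Pseudomonas aeruginosa culture filtrate used as stimulus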
ABHD5-PLIN5 inh: ABHD5-PLIN5 interaction inhibitors, primary screen, cell lysate, split luciferase complementation, luminescence; Perilipin-5 (Homo sapiens) + 1-acylglycerol-3-phosphate O-acyltransferase ABHD5 (Homo …; Split G. princeps luciferase complementation, 4 h; inhibition, % at 4 µM; 360,000 compounds, 0.78% hits; AID 602281, 2012;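 active = inhibition above the mean inhibition across every tested compound plus 3 SD, cut at about 22% in these data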
Mdm2 MdmX conf: retested Mdm2-MdmX interaction blockers, confirmation, cell-based, luminescence, single concentration, set 2. inhibition, % at 8 µM. shares compounds with HIF-2a block. 740 compounds, 99% hits. SaOS-2 split-luciferase Mdm2/MdmX complementation;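 active = mean inhibition of the luminescence signal across two replicates at or above 26 percent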
Target sequence (O15151 whole entry, looked up): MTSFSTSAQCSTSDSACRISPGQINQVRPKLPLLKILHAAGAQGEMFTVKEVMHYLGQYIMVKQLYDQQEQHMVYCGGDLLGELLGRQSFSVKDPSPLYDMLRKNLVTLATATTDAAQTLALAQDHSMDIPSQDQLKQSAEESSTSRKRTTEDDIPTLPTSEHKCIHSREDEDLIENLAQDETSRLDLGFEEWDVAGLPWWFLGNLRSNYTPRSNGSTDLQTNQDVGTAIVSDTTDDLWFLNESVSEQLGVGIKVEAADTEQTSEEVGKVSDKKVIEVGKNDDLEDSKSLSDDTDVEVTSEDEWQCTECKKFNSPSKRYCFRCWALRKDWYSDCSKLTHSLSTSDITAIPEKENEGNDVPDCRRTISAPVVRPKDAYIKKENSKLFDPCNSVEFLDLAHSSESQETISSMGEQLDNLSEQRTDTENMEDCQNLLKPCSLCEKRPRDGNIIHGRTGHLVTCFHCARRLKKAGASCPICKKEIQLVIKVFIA
Target sequence (Q00987 whole entry, looked up): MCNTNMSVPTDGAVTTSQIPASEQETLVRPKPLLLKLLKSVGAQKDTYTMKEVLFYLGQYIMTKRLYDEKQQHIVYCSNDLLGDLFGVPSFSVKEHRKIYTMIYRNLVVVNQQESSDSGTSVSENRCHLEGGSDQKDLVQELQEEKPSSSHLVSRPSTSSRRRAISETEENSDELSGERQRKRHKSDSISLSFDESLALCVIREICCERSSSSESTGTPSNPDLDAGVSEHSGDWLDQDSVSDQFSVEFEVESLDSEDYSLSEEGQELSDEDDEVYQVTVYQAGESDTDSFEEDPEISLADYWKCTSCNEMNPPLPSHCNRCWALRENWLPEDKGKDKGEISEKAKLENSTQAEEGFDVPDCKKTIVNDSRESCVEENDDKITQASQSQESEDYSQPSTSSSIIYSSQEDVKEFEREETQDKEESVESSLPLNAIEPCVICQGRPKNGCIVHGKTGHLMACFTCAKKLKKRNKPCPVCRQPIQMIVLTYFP
HIF-2a inh conf: HIF-2a reporter inhibitor retest, confirmation, luminescence, 786-0 RCC cells. HIF-2a luciferase reporter luminescence, overnight. inhibition, % at 18.8 µM. shares compounds with HIF-2a block. 1,800 compounds, 56% hits;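 active = mean inhibition across four replicates of at least 40 percent at the single tested concentration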
HIF-1a cs: HIF-1a luciferase reporter signal reduction – MiaPaCa-2 cells, single concentration, counter-screen for HIF-2a inhibitor project, confirmation. shares compounds with HIF-2a block. AID 651589, 2012. MiaPaCa-2 HIF-1a luciferase reporter, desferoxamine, overnight. inhibition, % at 18.8 µM. 1,800 compounds, 72% hits;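 active = mean inhibition of the reporter signal across four replicates at the single tested dose of 50% or more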
Hits are given with their value; 0 = inactive; - = not tested or not shown.

SMILES | KKLEB cytotox | HIF-2a block | Peg3 prom inh | TRPM1 prom inh | CF NFkB block | ABHD5-PLIN5 inh | Mdm2 MdmX conf | HIF-2a inh conf | HIF-1a cs
O=S(=O)(/N=C/c1ccccc1O)c1cccs1 | 0 | 0 | 0 | 0 | 0 | 0 | - | - | -
CCOC(=O)C(CCCOc1ccc(C)cc1)C(=O)OCC | 0 | 0 | 0 | 0 | 0 | 0 | - | - | -
CCN(CC)CCNC(=O)c1cc2c(-c3ccc(Cl)cc3)nn(C)c2s1 | 0 | 58.5 | 88.4 | 62.2 | 0 | 0 | - | 0 | 88.5
O=C(N=C1SC2CS(=O)(=O)CC2N1c1ccc(Cl)c(Cl)c1)C1CCCO1 (stereo not given) | 0 | 0 | 0 | 0 | 0 | 0 | - | - | -
FC(F)(F)c1cccc(Sc2nc(-c3ccccc3)nnc2C(F)(F)F)c1 | 0 | 44 | 0 | 0 | 0 | 0 | - | 0 | 70
CC(=O)NC(c1ccco1)c1ccc2cccnc2c1O (stereo not given) | 0 | 0 | 0 | 0 | 0 | 0 | - | - | -
CC(C)=NOc1cc(NC(=O)CCl)cc([N+](=O)[O-])c1 | -57 | 44 | 110 | 87 | 79 | 0 | 103 | 66 | 106
CCOC(=O)C1CCCN(C(=O)c2ccc(C(F)(F)F)nc2C)CC1 (stereo not given) | 0 | 0 | 0 | - | 0 | 0 | - | - | -
O=c1cc(-c2ccccc2)oc2ccc3ccccc3c12 | -67 | 51 | 0 | - | 0 | 0 | - | 70 | 57
COC(=O)N/N=C/c1ccc(OS(=O)(=O)c2ccc(C)cc2)c(OC)c1 | 0 | 0 | 0 | 0 | 0 | 0 | - | - | -
CCOC(=O)NC(=O)COC(=O)CCCSc1nc2ccccc2s1 | 0 | 59.3 | 0 | 0 | 0 | 0 | - | 75.7 | 0
COCCN(C(=O)CCl)C(C(=O)NC1CCCCC1)c1ccccc1C (stereo not given) | 0 | 66 | 60 | 78 | 0 | 0 | - | 0 | 91
NC(=O)NC(=O)COC(=O)CCCSc1nc2ccccc2s1 | 0 | 70.6 | 0 | 0 | 0 | 0 | - | 82.9 | 61.8
O=c1[nH]c([N+](=O)[O-])nn1C(c1ccccc1)c1ccccc1 | 0 | 0 | 0 | - | 0 | 0 | - | - | -
CCOc1ccc(S(=O)(=O)NCc2cccnc2)cc1C(C)C | 0 | 0 | 0 | 0 | 0 | 0 | - | - | -
CCn1c(C)nc2cc(-c3nc4n(n3)Cc3ccccc3-4)ccc21 | -88 | 91 | 114 | 98 | 0 | 0 | 100 | - | -
Cc1nonc1NC(=O)CSc1nc(C2CCCCC2)nc2ccccc12 | 0 | 45 | 0 | 0 | 0 | 0 | - | 0 | 68
NC1=NC[C@@H](Cc2ccc(O)cc2)N1CCc1cc(C(F)(F)F)cc(C(F)(F)F)c1 | 0 | 0 | 0 | 0 | 0 | 0 | - | - | -
CC(C)NC(=O)Nc1ccc2c(c1)C(=O)N([C@H](C)CO)C[C@@H](C)[C@@H](CN(C)C(=O)NC1CCCCC1)O2 | 0 | 0 | 0 | 0 | 0 | 0 | - | - | -
O=C(Nc1cccc(C(F)(F)F)c1)Nc1ccc(N2CCCC2)c(S(=O)(=O)Nc2ccccc2Cl)c1 | -57.6 | 0 | 63.7 | 71.9 | 58.7 | 0 | 102.0 | - | -
CC1(C)Cc2c(sc(NC(=O)COc3cccc4ccccc34)c2C#N)C(C)(C)N1 | 0 | 49 | 90 | 0 | 0 | 0 | 103 | 0 | 53
O=C(CSc1ncccn1)NCc1cccc(Cl)c1 | 0 | 0 | 0 | 0 | 0 | 0 | - | - | -
COc1ccc(C(C)(O)c2nc(-c3ccncc3)cs2)cc1 (stereo not given) | 0 | 0 | 0 | - | 0 | 0 | - | - | -
Cc1ccc(CNc2nc(C)cs2)cc1 | 0 | 0 | 0 | 0 | 0 | 0 | - | - | -
O=C(C[n+]1cccc(C(=O)Nc2ccccc2)c1)c1ccccc1 | - | 0 | - | - | - | 0 | - | - | -
SMILES | KKLEB cytotox | HIF-2a block | Peg3 prom inh | TRPM1 prom inh | CF NFkB block | ABHD5-PLIN5 inh | Mdm2 MdmX conf | HIF-2a inh conf | HIF-1a cs
O=C(NCCCN1CCOCC1)c1ccc(/C=C2\Oc3ccccc3N(Cc3ccccc3F)C2=O)cc1 | 0 | 0 | 0 | 0 | 0 | 0 | - | - | -
CCOC(=O)c1c(NC(=O)c2c(-c3ccccc3)noc2C)sc(C)c1-c1ccccc1 | 0 | 0 | 0 | 0 | 0 | 0 | 102.5 | - | -
O=C(CCc1nc2ccccc2c(=O)[nH]1)N1CCN(S(=O)(=O)c2ccccc2Br)CC1 | 0 | 47.6 | 0 | 0 | 0 | 0 | - | 0 | 89.3
COc1cc(CNCCCN2CCOCC2)ccc1OCC(=O)Nc1cccc(C(F)(F)F)c1 | 0 | 0 | 0 | 0 | 0 | 0 | - | - | -
Cc1cccc(S(=O)C(c2ccccc2)c2ccccc2)c1 (stereo not given) | 0 | 0 | 0 | 0 | 0 | 0 | - | - | -
CCn1c(COc2cccc3ccccc23)nnc1SCC(=O)OC1CCCCC1 | 0 | 58 | 0 | 0 | 0 | 0 | - | 0 | 0
COc1cc(-c2cc(NC=O)c3ncc(-c4ccc(F)cc4)n3c2)cc(OC)c1OC | 0 | 0 | 0 | - | 0 | 0 | - | - | -
CCOc1ccc(C(=O)COC(=O)c2nc3nccc(C)n3n2)cc1 | 0 | 0 | 0 | 0 | 0 | 0 | - | - | -
COc1ncnc2c1ncn2CCCN(C)CCc1ccccn1 | 0 | 0 | 0 | - | 0 | 0 | - | - | -
Cc1ccc(C(=O)O/N=C(\N)c2ccccn2)c(C)c1 | 0 | 89 | 106 | 96 | 0 | 0 | 101 | - | -
COc1ccc(C(CC(=O)c2ccc(C)cc2)C(C#N)C#N)cc1OC (stereo not given) | -89 | 56 | 93 | 0 | 102 | 0 | - | 0 | 105
CCOC(=O)/C(=C\c1ccccc1)C(=O)c1cc(C(C)=O)c(Nc2ccccc2)s1 | 0 | 95 | 104 | 0 | 0 | 0 | - | 88 | 107
COc1ccc(CCC(=O)NC(C)C2CCCO2)cc1 (stereo not given) | 0 | 0 | 0 | 0 | 0 | 0 | - | - | -
CC(=NNC(=S)Nc1cccc(Cl)c1)c1ccccn1 | 0 | 72 | 93 | 0 | 0 | 0 | - | 0 | 0
NS(=O)(=O)c1ccc(N/N=C2/CCCCC2C2CCCCC2)c([N+](=O)[O-])c1 (stereo not given) | 0 | 55 | 0 | 0 | 0 | 0 | - | 0 | 104
Cc1ccc(Cl)cc1NC1=C/C(=N\S(=O)(=O)c2cccs2)c2ccccc2C1=O | -104.6 | 89.7 | 109.6 | 89.5 | 91.9 | 0 | 102.0 | - | -
CC(=O)Nc1ncnc2c1c(-c1ccc(Cl)cc1)nn2C(C)(C)C | 0 | 48 | 0 | 0 | 0 | 0 | - | 43 | 0

High-throughput results deposited in PubChem by several laboratories.
